PI5P4Ka inh – inhibitors of human PI5P4K alpha; hit rate 1.2% among 330,000; P48426; max response, %; AID 652105; PI5P4Kalpha enzyme, ADP-Glo luminescence, 60 min; active compounds read low; active = max response of -50% or lower; inconclusive = between -30% and -50%; inactive = -30% or higher; also: value at the top dose of about 77 µM; % is scaled to controls: 0 for no effect and ±100 for the full control effect
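PI5P4Kalpha ADP-Glo assay; 5 microM ATP final; 60 min RT reaction; HEPES pH 7.4/EGTA/CHAPS, 5% DMSO; controls lacking substrate or enzyme; luminescent end-point.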
BAZ2B block – inhibitors of human BAZ2B bromodomain | Q9UIF8 | AlphaScreen BAZ2B-H3K14Ac peptide displacement | Potency, µM (top dose mostly 114 µM), without a hit: at the highest dose activity change, negative = inhibition, usual class: inhibitors | hit rate 4.4% among 360,000 | AID 504333; also: potency is read from the fitted curve at half-maximal effect; % is scaled to controls: 0 for no effect and ±100 for the full control effect; nearly all actives have a fitted effect of over 60% in size
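Inhibition is scored as reduced AlphaScreen emission. The BAZ2B/b-H3(5-23)K14Ac complex (50 nM each) in PBS pH 7.4, 0.01% Tween-20 meets compound (up to 110 uM) for 30 min at RT before bead addition.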
JMJD2A Tudor inh – blocks the human JMJD2A Tudor domain; O75164; AlphaScreen JMJD2A-Tudor / H3K4me3 peptide binding; Potency, µM (highest dose often 114 µM), for the others: at the highest dose activity change, negative = inhibition, hits mostly inhibitors; hit rate 4.4% among 390,000; AID 504339; also: potency is read from the fitted curve at half-maximal effect; % is scaled to controls: 0 for no effect and ±100 for the full control effect; nearly all actives have a fitted effect of over 50% in size
HP1b chromo inh – blocks HP1-beta chromodomain binding to methylated histone tails; AID 540317; Potency, µM (top dose mostly 114 µM), without a hit: at the top dose activity change, negative = inhibition, most hits filed as inhibitors; hit rate 0.56% among 390,000; AlphaScreen HP1-beta / biotin-H3K9me3 peptide binding; P83916; also: potency is read from the fitted curve at half-maximal effect; nearly all actives have a fitted effect of over 70% in size
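AlphaScreen: HP1-beta (50 nM) preformed 30 min with biotin-H3(1-18)K9me3 peptide (50 nM) in PBS pH 7.4, 0.01% Tween-20. Compound added for 30 min at RT, then streptavidin donor/nickel chelate acceptor beads (10 ug/mL) for 30 min.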
PLK1 PBD inh – inhibitors of human PLK1 polo-box domain binding | P53350 | Plk1 PBD binding of FITC phosphopeptide, fluorescence polarization | Potency, µM, for inactives: max response, negative = inhibition, actives largely listed as inhibitors | hit rate 2.8% among 360,000; also: potency is read from the fitted curve at half-maximal effect; series mostly up to about 57 µM; % is scaled to controls: 0 for no effect and ±100 for the full control effect; nearly all actives have a fitted effect of over 65% in size
Target sequence (P53350 whole entry, looked up, the tested form may be a part): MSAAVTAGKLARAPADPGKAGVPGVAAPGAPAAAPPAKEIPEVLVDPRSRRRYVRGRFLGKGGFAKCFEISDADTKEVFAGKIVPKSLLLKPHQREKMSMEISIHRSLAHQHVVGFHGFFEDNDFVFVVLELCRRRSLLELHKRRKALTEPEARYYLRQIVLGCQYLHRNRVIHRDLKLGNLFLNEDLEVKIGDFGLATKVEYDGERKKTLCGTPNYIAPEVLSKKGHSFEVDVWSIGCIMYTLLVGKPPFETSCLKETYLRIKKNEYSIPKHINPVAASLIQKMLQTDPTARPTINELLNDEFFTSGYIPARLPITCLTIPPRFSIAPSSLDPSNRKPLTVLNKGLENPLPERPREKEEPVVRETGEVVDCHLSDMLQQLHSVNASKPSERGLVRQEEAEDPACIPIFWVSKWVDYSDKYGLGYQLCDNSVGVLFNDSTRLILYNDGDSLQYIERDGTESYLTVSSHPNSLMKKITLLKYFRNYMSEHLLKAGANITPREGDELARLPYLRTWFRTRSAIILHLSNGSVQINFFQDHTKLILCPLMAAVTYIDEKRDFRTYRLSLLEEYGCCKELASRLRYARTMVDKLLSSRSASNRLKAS
GCN5L2 inh – blocks human GCN5L2 histone acetyltransferase; Q92830; GCN5L2 HAT assay, ThioGlo1 CoA-SH fluorescence; Potency, µM (titrated, usually from 58.9 µM), for inactives: at the highest dose activity change, negative = inhibition, hits mostly inhibitors; hit rate 0.21% among 390,000; AID 504327; also: potency is read from the fitted curve at half-maximal effect; % is scaled to controls: 0 for no effect and ±100 for the full control effect
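GCN5L2 (20nM final) in 50mM HEPES, 0.1mM EDTA pH 7.5, 0.01% Tween-20 was preincubated 15 min at room temperature with compound, then given ThioGlo1 (50uM), H3(1-25) peptide (75uM) and acetyl-CoA (70uM); CoA-thiol fluorescence (Ex340/Em540) was read at 0 and 20 min.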
Starred values were filed as active, the others as inactive; ? = inconclusive; · = not tested or not shown; [ ] = remark or other dose. Most compounds without a hit are left out; they make up all but 7% or so of the library. Unless noted, calls follow the shape of the dose curve; as a rule, active = well fitted curve in the direction sought with a large enough effect; inconclusive = small, poorly fitted or top-dose-only effect, or another doubt; inactive = no such curve, though single readings can be large; an effect the other way counts as inactive or inconclusive.

SMILES	PI5P4Ka inh	BAZ2B block	JMJD2A Tudor inh	HP1b chromo inh	PLK1 PBD inh	GCN5L2 inh
COCCNC(=O)C1(C)CCCN(Cc2ccc(C)c3ccccc23)C1 (stereo not drawn)	3.4	·	·	·	-12.4%	·
CC(C)CNC(=O)C1Nc2ccc(C(F)(F)F)cc2C2C=CCC12 (stereo not drawn)	-15.6	·	-22.1%	14.2%	-7.0%	·
COc1cc(OC)cc(-c2c(Sc3ccccc3)c3cc(-c4cnc(OC)nc4)ccc3n2C)c1	4.9	·	·	·	-10.7%	·
Cc1cc2oc(=O)cc(CN(C)Cc3ccccc3F)c2cc1Cl	12.5	21.6%	49.7%	129.2%	3.1%	-10.0%
COc1cccc(N2CCN(C(=O)c3cccc(NC(=O)c4nsc5ccccc45)c3)CC2)c1	·	-12.2%	-35.1%	-2.7%[57 µM]	·	-13.8%
Nc1cc2c(cc1[N+](=O)[O-])-c1ccccc1C2=NO	0.8	·	28.2µM*	?	1.5%	·
CC(=N\NC(=O)c1ccc([N+](=O)[O-])cc1)/C(=N/O)C(=O)Nc1ccccc1	-7.4	50.1µM*	-10.9%	32.9%	1.3%	-1.2%
CCOC(=O)c1cc2occc2n1Cc1c(F)cccc1Cl	-8.4	50.1µM*	-9.8%	4.1%	2.5%	-7.7%
O=C(COC(=O)c1ccc(S(=O)(=O)N2CCCC2)cc1)Nc1cccc(Cl)c1	2.9	-1.8%	-11.7%	30.8%	-4.8%	0.7%
Cc1ccc([C@@H]2CC=C(C(=O)O)[C@H](c3ccc(Br)cc3)N2S(=O)(=O)c2ccccc2C)cc1	1.8	·	-24.7%	7.9%	26.7µM*	?
CCN(CC)S(=O)(=O)c1cccc(-c2cn3cccnc3n2)c1	-11.3	0.3%	-8.5%	-0.2%	?	1.6%
Cc1ccc(C(=O)OCC(=O)c2ccc(CC(=O)N3CCOCC3)s2)cc1C	?	50.1µM*	?	18.7%	-2.6%	-18.7%
O=[N+]([O-])c1ccc(/C=N/n2c(-c3cccnc3)n[nH]c2=S)cc1	-24.2	2.8%	8.91µM*	-0.8%	-23.6%	-5.0%
O=C1Nc2ccccc2/C1=C\C(=O)c1ccccc1	1.2	-26.1%	?	-14.7%	18.9µM*	-1.0%
COc1cccc(C(=O)N(c2ccccc2)C2C=CS(=O)(=O)C2)c1 (stereo not drawn)	-2.4	-13.3%	-12.2%	7.8%	-7.1%	-1.0%
O=C(O)c1cccc(N2C(=O)c3cc([N+](=O)[O-])cc4cc([N+](=O)[O-])cc(c34)C2=O)c1	-73.1*	56.2µM*	50.1µM*	?	8.44µM*	?
O=[N+]([O-])c1cc([N+](=O)[O-])c2cc3ccccc3nc2c1	-24.9	?	-29.9%	11.5%[57 µM]	0.423µM*	-4.5%
O=C(O)CCCC(=O)Nc1ccc(OCc2nc3ccccc3s2)cc1	-24.7	?	?	?	4.23µM*	-5.0%
CCOC(=O)N1CCN(C(=O)CSc2nnc(-c3cc(OC)ccc3OC)o2)CC1	?	-1.6%	-34.9%[11.4 µM]	-8.5%	3.36µM*	0.4%
C=CCn1c(C)cc(C(=O)CSc2nnc(-c3cccc(S(=O)(=O)N(CC)CC)c3)o2)c1C	-7.7	-32.8%	-3.5%	19.6%	0.5%	-12.8%
CC(=O)Nc1ccc2sn(-c3ccccc3)c(=O)c2c1	-82.1*	·	·	·	3.36µM*	·
CC(=O)Nc1ccc(NC(=O)c2nc(S(=O)(=O)Cc3cccc(C)c3)ncc2Cl)cc1	-5.5	-22.3%	-24.7%	-4.1%[57 µM]	13.4µM*	3.2%
Cc1ccc(C(=O)NCC(=O)NC2CCCCCC2)cc1	4.8	5.5%	-4.8%	8.3%	-4.7%	-5.7%
NC(=S)c1ccc[n+]([O-])c1	?	·	1.12µM*	?	18.9µM*	·
COc1ccc(C2Nc3ccccc3C(=O)N2c2ccc(F)cc2)cc1COc1ccc(NC(C)=O)cc1 (stereo not drawn)	·	·	-2.3%[57.1 µM]	12.2%[57 µM]	·	·
CCOC(=O)c1c(NC(=O)c2c(-c3ccccc3)noc2C)sc(C)c1-c1ccccc1	0.7	1.0%	-15.6%	37.1%	-11.9%	-8.7%[0.501 µM]
O=C(CCNC(=O)c1ccc(Br)cc1)OCc1ccccc1Cl	3.1	31.4%	36.6%	88.2%	-7.5%	2.7%
COc1cccc(/C=C/C(=C2/C(=O)N(c3ccccc3)N=C2C)c2ccc(Br)cc2)c1OC	-1.9	1.26µM*	-31.4%	-20.5%	-9.9%	8.8%

Assay outcomes (PubChem)
